# Measured values published in the supplement of paper PMC8387472.
# “And” between values parts separate entries of the source, which are not always exact repeats. Equal entries are not always repeated. Structures can show the parent of a compound that is named as a salt. ± gives the standard deviation of the averaged measurements.
# System: mESC LDLR-Dup GFP reporter (SpCas9 MH-deletion repair)
# Assay: fraction of GFP+ cells relative to DMSO control (fold change); higher = more MH-deletion repair to in-frame LDLR (or more editing)
# Settings: 2 µM; 7 days post-transfection
row,Compound,fraction of GFP+ cells
1,O=c1cc(-c2cccc3c2Sc2ccccc2S3)oc(N2CCOCC2)c1,0.661 ± 0.19
2,O=C(c1ccc(Cl)cc1Cl)n1nnc2ccccc21,0.756 ± 0.056
3,COc1cc(Cc2cnc(N)nc2N)cc(OC)c1OC [Trimethoprim],0.773 ± 0.079
4,Nc1nc(NC2CC2)cc(-c2cccc(Cl)c2Cl)n1,0.918 ± 0.2
5,CS(=O)(=O)c1ccc(-c2nnc(/C=C/c3nnc(-c4ccc(C#N)cc4)o3)n2-c2ccccc2Cl)nc1,0.816 ± 0.089
6,O=S(=O)(c1cccc2cnccc12)N1CCCNCC1 [Fasudil (HA-1077) HCl],2.2 ± 0.25
7,Cc1ccc(C)c(OCCCC(C)(C)C(=O)O)c1 [Gemfibrozil],1.46 ± 0.29
8,CNNCc1ccc(C(=O)NC(C)C)cc1 [Procarbazine HCl],1.04 ± 0.053
9,CN(C)CC(=O)Nc1ccc2[nH]c(=O)c3ccccc3c2c1,1.02 ± 0.06
10,CC(N)C12CC3CC(CC(C3)C1)C2 (centres undefined) [Rimantadine Hydrochloride],0.701 ± 0.034
11,CCN1/C(=C/C(C)=O)Sc2ccc(OC)cc21,0.802 ± 0.095
12,O=c1cc(N2CCOCC2)oc2c(-c3cccc4c3sc3ccccc34)cccc12,0.732 ± 0.4
13,C[C@H](Oc1cc(-c2cnn(C3CCNCC3)c2)cnc1N)c1c(Cl)ccc(F)c1Cl [(S)-crizotinib],0.94 ± 0.18
14,Cc1cc(O)c2c(c1)C(=O)c1cc(O)cc(O)c1C2=O [Emodin],1.12 ± 0.16
15,CC(=O)c1c(C)c2cnc(Nc3ccc(N4CCNCC4)cn3)nc2n(C2CCCC2)c1=O,1.36 and 0.964
16,C/C(=C\C(=O)OCCCCCCCCC(=O)O)C[C@@H]1OC[C@H](C[C@@H]2O[C@H]2[C@@H](C)[C@H](C)O)[C@@H](O)[C@H]1O [Mupirocin],1.12 ± 0.3
17,CNC1CCCN(c2c(F)cc3c(=O)c(C(=O)O)cn(C4CC4)c3c2OC)C1 (centres undefined) [Balofloxacin],0.978 ± 0.15
18,NC(=O)c1ncn([C@@H]2O[C@H](CO)[C@@H](O)[C@H]2O)c1O [Mizoribine],1.05 ± 0.12
19,CC1=C(C(=O)Nc2cc3cn[nH]c3cc2F)C(c2ccc(C(F)(F)F)cc2)CC(=O)N1 (centres undefined),1.27 ± 0.48
20,O=C(CCCCCCNC(=O)c1cnc(N(c2ccccc2)c2ccccc2Cl)nc1)NO [Citarinostat (ACY-241)],0.902 ± 0.074
21,C=CCc1ccc(O)c(-c2cc(CC=C)ccc2O)c1 [Magnolol],0.713 ± 0.084
22,O=C(O)c1cc(I)ccc1NC(=O)[C@H](Cc1ccccc1)NCc1ccccc1,1.89 ± 0.36
23,NC(=O)c1ccc(I)c([N+](=O)[O-])c1 [Iniparib (BSI-201)],1.03 ± 0.039
24,CNCc1ccc(-c2cc(-c3nc(-c4ccc(S(=O)(=O)C(C)C)cc4)cnc3N)on2)cc1,0.301 ± 0.12
